The structures appear in SMILES notation. Results filed as inconclusive are left out. Calls of active or inactive are those of the source. Calls follow the shape of the dose curve; as a rule, active = well fitted inhibition curve with a large enough effect; inconclusive = small, poorly fitted or top-dose-only effect; inactive = no such curve, though single readings can be large or run the other way.
% is scaled to controls: 0 for no effect and ±100 for the full control effect; potency is read from the fitted curve at half-maximal effect.

In this assay the target is Cytochrome P450 3A4 (Homo sapiens) (UniProt P08684). Put plainly: qHTS Assay for Inhibitors and Substrates of Cytochrome P450 3A4 (AID 884). Also: nearly all actives have a fitted effect of over 50% in size. Particulars: recombinant CYP3A4, Luciferin-PPXE luminescence; series mostly up to 57.1 µM; activity change, negative = inhibition: at the top concentration. The protocol: NIH Molecular Libraries Screening Centers Network [MLSCN]
Sequence of Cytochrome P450 3A4 (Homo sapiens) (P08684 whole entry, looked up): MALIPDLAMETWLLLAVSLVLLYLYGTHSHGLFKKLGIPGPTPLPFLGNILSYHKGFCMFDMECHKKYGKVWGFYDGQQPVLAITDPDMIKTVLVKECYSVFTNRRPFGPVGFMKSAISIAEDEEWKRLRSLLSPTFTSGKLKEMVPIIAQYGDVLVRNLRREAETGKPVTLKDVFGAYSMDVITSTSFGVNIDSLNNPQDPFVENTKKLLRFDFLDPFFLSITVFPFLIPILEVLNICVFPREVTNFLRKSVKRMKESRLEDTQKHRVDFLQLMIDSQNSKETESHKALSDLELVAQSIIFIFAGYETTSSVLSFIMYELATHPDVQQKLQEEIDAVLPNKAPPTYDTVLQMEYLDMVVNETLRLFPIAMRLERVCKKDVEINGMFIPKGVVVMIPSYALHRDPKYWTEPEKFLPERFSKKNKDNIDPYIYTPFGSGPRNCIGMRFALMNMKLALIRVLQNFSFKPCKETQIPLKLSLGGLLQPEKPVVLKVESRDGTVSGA
NIH Chemical Genomics Center [NCGC]
The P450 gene superfamily is involved in the metabolism and clearance of xenobiotics. This assay used human CYP3A4 to measure the dealkylation of luciferin-6' phenylpiperazinylyl (Luciferin-PPXE; […]) to luciferin. The luciferin is then measured by luminescence after the addition of a luciferase detection reagent. Luciferin-PPXE concentration in the assay was equal to its KM for CYP3A4. Inhibitors and some substrates limit the production of luciferin, and decrease measured luminescence.
NCGC Assay Protocol Summary:
Two uL of enzyme and substrate mix (final concentrations: 20nM CYP3A4, 25uM Luciferin-PPXE, 200mM KPO4) were dispensed into a white, solid bottom 1536-well microtiter plate. 23nL of compound was transferred by a pin tool. The plate was incubated at RT for 10 min. Two uL of an NADPH regeneration solution (Promega supplied reagent) was dispensed and the reaction was allowed to continue for 60 min at RT. Then the reaction was stopped by reconstituted luciferin detection buffer. After another 20 min of incubation the plate was read on the ViewLux (Perkin Elmer) at 60 sec exposure and 2x2 binning. This protocol was carried out with Promega-Glo reagents and further information can be found at http://www.promega.com/tbs/tb325/tb325.pdf. Data were normalized to the to AC100 inhibition (57 uM ketoconazole).
Keywords: P450, CYP3A4, Luciferase, MLSMR, MLSCN, NIH Roadmap, qHTS, NCGC
As for `Oc1ccc(Cl)cc1Cl`, the “activity change, negative = inhibition” value is -13.4% (inactive).
For `COP(=S)(OC)Oc1ccc([N+](=O)[O-])cc1`, the Potency was 3.98 µM (active).
In the case of `CN=C=S`, the “activity change, negative = inhibition” value is -3.04% (inactive).
For the molecule `C=C(C)C#N`, the “activity change, negative = inhibition” value was 10.3% (inactive).
As to `CC(C)c1c(CN(C)[C@@H](C)Cc2ccccc2)n(C)n(-c2ccccc2)c1=O`, the Potency is 3.98 µM (active).
`CNC(=O)Oc1cccc2c1OC(C)(C)C2`: the “activity change, negative = inhibition” value was 11.5% (inactive).
Take `C[C@H]1C(=O)O[C@H]2CCN3CC=C(COC(=O)[C@](C)(O)[C@@]1(C)O)C23` (stereo not given in full): the “activity change, negative = inhibition” value was -10.4% (inactive).
As for `CC[C@H]1C(=O)OC[C@H]1Cc1cncn1C`, the Potency was 3.16 µM (active).
As for `COc1ccc(N)cc1`, the “activity change, negative = inhibition” value is -15% (inactive).
The same measure, in the same setting: for `CC(C)(C#N)O[C@H]1OC(CO)C(O)C(O)C1O` (stereo not given in full) the value was 1.68% (inactive); for `Clc1cc(Cl)c(-c2cc(Cl)c(Cl)cc2Cl)cc1Cl`, -5.8% (inactive).
`C=C1C2CC[C@@]3(C)C(c4ccoc4)OC(=O)C[C@@]13OC1CC(=O)C(C)(C)C(C(OC(C)=O)C(=O)OC)[C@@]12C` (stereo not given in full): the Potency is 1 µM (active).
For `c1ccc(OP(Oc2ccccc2)Oc2ccccc2)cc1`, the “activity change, negative = inhibition” value is -19% (inactive).
In the case of `COc1cc(C2c3cc4c(cc3C(O)C3COC(=O)C23)OCO4)cc(OC)c1O` (stereo not given), the Potency is 6.31 µM (active).
As to `COc1cc2c(cc1OC)[C@]13CCN4CC5=CCOC6CC(=O)N2[C@@H]1[C@@H]6C5C[C@@H]43` (stereo not given in full), the “activity change, negative = inhibition” value was -9.55% (inactive).
In the case of `CC(=O)OC1C[C@@]2(C)C(c3ccoc3)C[C@H]3O[C@@]32[C@@]2(C)C(=O)C(O)=C3C(C)(C)C(=O)C=C[C@]3(C)C12` (stereo not given in full), the Potency is 0.398 µM (active).
Same read-out and setting: for `c1ccc(N=Nc2ccccc2)cc1` the value was “inactive”; for `COc1cc2c(cc1O)CC1c3c(cc(O)c(OC)c3-2)CCN1C` (stereo not given), 25.1 µM (active); for `COC1=CC(=O)O[C@@H](/C=C/c2ccc3c(c2)OCO3)C1`, 2.51 µM (active).
Consider `CC(C)Nc1nc(Cl)nc(NC(C)C)n1`, for which the “activity change, negative = inhibition” value was -12.3% (inactive).
Same read-out and setting: the same measure for `COC(=O)COc1ccc(Cl)cc1Cl`: 11.1% (inactive); for `C1CCC2CCCCC2C1` (stereo not given): 0.807% (inactive).
On to `ClCBr`, for which the “activity change, negative = inhibition” value is -2.51% (inactive).
Turning to `Cc1ccccc1-c1cncnc1NCCc1cnc[nH]1`, the Potency was 0.631 µM (active).
For the molecule `CNC1C2CN3CCC(O2)C13` (stereo not given), the “activity change, negative = inhibition” value is -14.5% (inactive).
Take `CCCSC(=O)Cl`: the “activity change, negative = inhibition” value was -1.06% (inactive).
Consider `C[C@@]12CC[C@H](O)C[C@@H]1CC[C@H]1[C@H]2CC[C@@]2(C)[C@@H](C3=CC(=O)OC3)CC[C@]12O`, for which the Potency was 3.16 µM (active).
The same measure, in the same setting: for `COc1cc(OC)c(/C=C2/C(=O)Nc3ccccc32)c(OC)c1` the value was 2.51 µM (active).
As for `CNC(C)[C@@H](O)c1ccccc1` (stereo not given in full), the “activity change, negative = inhibition” value is -11.6% (inactive).
Consider `C=C(C)c1cc2cc(C(C)=O)c(O)cc2o1`, for which the Potency was 31.6 µM (active).
For `CC(Cl)Cl`, the “activity change, negative = inhibition” value was -8.24% (inactive).
On the same count and under the same terms, the same measure for `CCC(C)C(=O)OC1C(O)C2C(CN3CC(C)CCC3[C@]2(C)O)C2C[C@]34O[C@@]5(O)C(OC(=O)C(C)(O)CC)CCC3(C)C5C(OC(C)=O)C(OC(C)=O)C4[C@@]21O` (stereo not given in full): -4.14% (inactive).
On the same count and under the same terms, the same measure for `CC(=O)OC1C[C@H](O[C@@H]2C(O)C[C@H](O[C@@H]3C(O)C[C@@H](OC4CC[C@]5(C)C(CCC6C5CC(O)[C@@]5(C)C(C7=CC(=O)OC7)CC[C@@]65O)C4)OC3C)OC2C)O[C@H](C)[C@H]1O[C@H]1OC(CO)C(O)C(O)C1O` (stereo not given in full): -4.68% (inactive).
For `CC1(C)C(O)CC(O)[C@]2(C)C1CC(O)[C@]1(C)C2CC[C@@]2(C)C(c3ccoc3)OC(=O)C3O[C@]312` (stereo not given in full), the Potency was 12.6 µM (active).
Still for that read-out and setting: for `O=C1C(Cl)=C(Cl)C(=O)C(Cl)=C1Cl` the value was 2 µM (active).
For the molecule `CNC(=O)CSP(=S)(OC)OC`, the “activity change, negative = inhibition” value is 9.26% (inactive).
Still for that read-out and setting: the same measure for `C=C[C@H]1CN2CCC1C[C@@H]2C(O)c1ccnc2ccccc12` (stereo not given in full): -19.3% (inactive).
On the same count and under the same terms, for `CNC(=O)Oc1cccc2c1OC(C)(C)O2` the value was -11.8% (inactive).
For `COc1cc(C2c3cc4c(c(O)c3CC3COC(=O)C32)OCO4)cc(OC)c1OC` (stereo not given), the Potency is 1 µM (active).
With `C[C@@]12CCC3C(CCC4=CC(=O)CC[C@]43C)C1CCC2O` (stereo not given in full), the “activity change, negative = inhibition” value is 20.7% (inactive).

These data come from PubChem BioAssay (NCATS).
